# Measured values published in PubChem BioAssay AID720580 (National Center for Advancing Translational Sciences (NCATS), 2013).
# Screen size: about 330,000 compounds; about 1,500 (0.45%) were called active. Inconclusive results (about 6%) are left out. Calls follow the shape of the full dose curve; tested in A549 cells. Shown is part of a subset that was picked to be rich in actives.
# Assay: qHTS for Stage-Specific Inhibitors of Vaccinia Orthopoxvirus: Venus Reporter Primary qHTS; also: nearly all actives have a fitted effect of over 30% in size
# Settings: Vaccinia virus Venus reporter expression, fluorescence; series mostly up to 36.5 µM; activity change, negative = inhibition: at the top concentration
# % is scaled to controls: 0 for no effect and ±100 for the full control effect; potency is read from the fitted curve at half-maximal effect.
SMILES,Potency,"activity change, negative = inhibition"
C/C(=N\NC(=O)c1ccccc1F)c1ccccn1,,-13.5% (inactive)
CCN(CC)c1ccc(/C=C/c2c(C)cnc3ccc(C)cc23)cc1,,-14.2% (inactive)
CN(C)CCNC(=O)Nc1cccc(Cl)c1Cl,,-9.74% (inactive)
CCCCCc1c(-c2cccc(Br)c2)ncn1CCc1ccccc1OC,,0.147% (inactive)
CCCCNC(=O)C[C@@H]1C[C@@]2(C(=O)OC)CC(C)(C)CC=C2N(Cc2ccco2)C1=O,,-17.4% (inactive)
Cc1[nH]n(-c2cccc(Cl)c2)c(=O)c1-c1ccc(Cl)cc1,28.2 µM (active),
C=CC(=O)Nc1ccc(Nc2ccnc(Nc3ccc(N4CCN(C)CC4)cc3)n2)cc1,10 µM (active),
CN(C)Cc1cn(-c2ccccc2)nc1-c1ccccc1,,-25.3% (inactive)
CCOC(=O)C1CCCN(C(=O)/C=C/c2ccc(OC)cc2)C1 (centres undefined),,-0.189% (inactive)
CCCC[C@@H]1CN=C(N)N1CCCC,,-24.8% (inactive)
COc1ccc(-c2c(C)cc3oc(=O)cc(-c4ccccc4)c3c2C)cc1F,,-20.5% (inactive)
CC(C)OC(=O)c1ccc(COc2ccc3ccc(=O)oc3c2)o1,,-3.73% (inactive)
COC(=O)[C@]12CCCCC=C1N(Cc1ccco1)C(=O)[C@H](CC(=O)NCCCCc1ccccc1)C2,,-2.07% (inactive)
COC(=O)c1ccc2nc(-c3ccc(F)cc3)c(Cc3ccc(C)cc3)n2c1,,-7.97% (inactive)
CNC(=O)c1cccc2nc3ccccc3nc12,6.31 µM (active),
CC(=O)N1Cc2cc(C(=O)NCc3cccc(F)c3)nc(-c3cccc(C4=CCCC4)c3)c2[C@H]1CCO,,-20.8% (inactive)
O=C(COc1ccccc1C(=O)Nc1ccccc1)Nc1cccc(F)c1,,-20.5% (inactive)
COc1ccc(S(=O)(=O)N2CCCCC2c2cc(C(=O)NCc3ccc(F)cc3)no2)cc1 (centres undefined),,-10.1% (inactive)
CN[C@H]1C[C@H]2c3cc(Oc4ccccc4C)ccc3CCN2C(=O)[C@H]1[C@H](C)O,,-0.143% (inactive)
CN(Cc1ccccc1F)c1cc2c(c3c1ccn3C)C1CCC2O1 (centres undefined),,-5.91% (inactive)
CCOc1ccc(-c2cc(C(=O)N/N=C/c3ccc(O)cc3)c3ccccc3n2)cc1,,0% (inactive)
Cc1ccc(NC(=O)Nc2cccc(C(F)(F)F)c2)nc1,,-3.51% (inactive)
COc1ccc(-c2csc(C(O)c3cccc(Cl)c3)n2)cn1 (centres undefined),,-10.5% (inactive)
Cn1c(NN)nc2sc3c(c2c1=O)CCC3,,-13.9% (inactive)
CCOC(=O)N(C)c1c(CC)nc2c(OCc3ccccc3C(=O)OC)cccn12,,-5.36% (inactive)

SMILES,Potency,"activity change, negative = inhibition"
O=[N+]([O-])c1ccc(F)cc1Oc1nc(-c2cccnc2)nc2ccccc12,5.01 µM (active),
CCCc1c(-c2ccccc2F)ncn1Cc1ccccc1OC,,-12.8% (inactive)
CNc1cncc(-c2ccc(NS(C)(=O)=O)cc2)n1,,-23.2% (inactive)
CCOC(=O)C1=CC[C@@H](c2ccccc2)N(S(=O)(=O)c2ccc(C)cc2)[C@H]1c1ccc(CC)cc1,,2.38% (inactive)
CCC(c1nc2ccccc2[nH]1)n1c(=O)c(-c2cccs2)nc2ccccc21 (centres undefined),,-17% (inactive)
COc1ccc(OC)c(Cc2nnc(CCC(=O)NC3CCCC3)o2)c1,,-24.9% (inactive)
Cc1ccc(CCC(=O)Nc2ncc(Cc3cc(Cl)ccc3Cl)s2)o1,4.47 µM (active),
Nc1nc(SCc2ccc([N+](=O)[O-])cc2)c2ncn(C3OC(CO)C(O)C3O)c2n1 (centres undefined),,-18.7% (inactive)
CNC(=O)C(NC(=O)c1ccccc1)=C(C)C,,-8.97% (inactive)
COc1ccc(OC)c(NC(=O)c2sc3nc(C)cc(C)c3c2N)c1,,-20.7% (inactive)
COC(=O)[C@@]12C[C@@H](CC(=O)NCc3cccc(C(F)(F)F)c3)C(=O)N(Cc3ccco3)C1=CCC(C)(C)C2,,-29.1% (inactive)
COc1ccc2c(C(=O)c3ccc(C)cc3)n(CCC(N)=O)[n+]([O-])c2c1,,-5.46% (inactive)
C=CCC[C@H](Cc1ccc(F)cc1)C(=O)OC[C@@H](NC(=O)[C@@H](CC=C)CC(=O)N[C@H](CO)Cc1ccccc1)C(C)(C)C,11.2 µM (active),
O=C(Nc1ccc2c(c1)OCCO2)C(C1CC1)N1CCC(Cc2ccccc2)CC1 (centres undefined),,1.13% (inactive)
CCOC(=O)c1ccn(S(=O)(=O)c2ccc(C)cc2)c1-c1ccccc1,,-2.99% (inactive)
CCc1nc2c(OCc3ccc(C(=O)OC)cc3)cccn2c1N(C)C(=O)C(C)C,,-10.2% (inactive)
CCCCOc1ccc(C(=O)NO)cc1,,-14.6% (inactive)
COc1ccc(Cc2nnc(N/N=C/c3ccccc3O)[nH]c2=O)cc1OC,1.26 µM (active),
O=C(NC1(C(F)(F)F)NC(=O)N(C2CCCCC2)C1=O)c1ccco1 (centres undefined),,-16.3% (inactive)
CC(C)C[C@H](NC(=O)Nc1cccc(C(F)(F)F)c1)C(=O)O,,-0.745% (inactive)
CCC(CC)C(=O)N1CCc2cc(OC)c(OC)cc2C1COc1ccc(F)cc1 (centres undefined),,-6.92% (inactive)
Cc1cccc(NC(=O)NC(=S)NC(=O)c2ccccc2)c1,10 µM (active),
N#Cc1cccc(NC(=O)c2cc(C3CCCCN3C(=O)CCc3ccccc3)on2)c1 (centres undefined),,-6.64% (inactive)
CCOc1cc(N2CCOCC2)c(OCC)cc1NC(=O)COc1cccc2cccnc12,12.6 µM (active),
NC(c1csc(NC(=O)Nc2cccc(C(F)(F)F)c2)n1)C1CCCCC1 (centres undefined),10 µM (active),

SMILES,Potency,"activity change, negative = inhibition"
Cc1cc(Br)cn2c(Cc3ccsc3)c(-c3ccc(C#N)cc3)nc12,,-6.63% (inactive)
O=Cc1cn(-c2ccccc2)nc1-c1ccccn1,,-11.6% (inactive)
COc1cc2c(cc1OC)CN(CC(=O)Nc1ccc(F)cc1)CC2,,-9.04% (inactive)
CSc1nc(-c2ccccc2)nc(C(Cl)Cl)n1,10 µM (active),
CO[C@H]1O[C@@H]2O[C@@]3(C)CC[C@@H]4[C@@H](C)CC[C@@H]([C@H]1C)[C@@]24OO3,,-8.19% (inactive)
COc1ccc(C(=O)C(OP(=O)(OC)OC)c2ccccc2OC)cc1 (centres undefined),,-6.83% (inactive)
COc1ccc(CCNC(=O)CCc2ccccc2O)cc1OC,,3.53% (inactive)
CC(=O)NCCNC(=O)c1cc(-c2cccc3ccccc23)nc2ccccc12,,-3.45% (inactive)
COc1ccc(C(C)C)cc1-c1ccc2nncn2c1,,-10.8% (inactive)
O=C(Nc1ccccc1Cl)O/N=C(/c1ccccc1)c1ccccn1,,-8.43% (inactive)
CN1CCN(c2ccc(NC(=O)c3cc(Cl)c4c(c3)OCCO4)cc2)CC1,,-3.42% (inactive)
COc1cc2nc(N3CCCN(C)CC3)nc(NC3CC3)c2cc1OC,,-26.8% (inactive)
Cc1ccc(C(=O)Nc2nc3ccc(Cl)cc3s2)o1,,-7.19% [at 7.34 µM] (inactive)
O=C1CCN(Cc2ccc(-c3ccccc3)cc2)CCN1Cc1ccccn1,,-10.9% (inactive)
COC1C(O)C(C)OC(OC2CCC3(C=O)C(CCC4C3CCC3(C)C(C5=CC(=O)OC5)CCC43O)C2)C1O (centres undefined),0.1 µM (active),
Cn1c(=O)[nH]c(=O)c2c1nc(N1CCN(C(c3ccccc3)c3ccccc3)CC1)n2CCO,12.6 µM (active),
SCc1nc2ccc(Cl)cc2[nH]1,,-13.3% (inactive)
CCOCCC(=O)Nc1ccc2c(c1)c(=O)n(C)n2-c1ccc2ccccc2c1,,-25.4% (inactive)
CC(=O)Nc1cccc(-c2csc(Nc3cccc(C)n3)n2)c1,,-23.1% (inactive)
COc1ccc(NC(=O)C2Cc3c(-c4ccc5c(c4)OCO5)ccnc3O2)cn1 (centres undefined),,-22.3% (inactive)
CCCCNC(=O)C[C@@H]1C[C@@]2(C(=O)OCC)CCC=C2N(Cc2cccc3ccccc23)C1=O,,-13.2% (inactive)
COC1=C(N2CCOCC2)C(=O)c2ccccc2C1=O,,5.75% (inactive)
COc1cccc(-c2nc(Nc3ccncc3)c3ccccc3n2)c1,,19.3% (inactive)
O=c1[nH]nc(SCCS(=O)(=O)c2ccc(F)cc2)n1-c1ccccc1C(F)(F)F,3.16 µM (active),
COc1ccccc1Cc1c(-c2ccc(Cl)cc2)nc2ccc(Cl)cn12,,-18.1% (inactive)

SMILES,Potency,"activity change, negative = inhibition"
Cn1c(=O)[nH]c(=O)c2c1nc(N1CCN(CCO)CC1)n2CCSc1nc2ccccc2s1,,-9.09% (inactive)
CC1(C)OC(=O)C2=C(C[C@@H](C3CC3)O[C@H]2CCc2cccc(Cl)c2)O1,,-2.21% (inactive)
COC(=O)Cc1ccc(OC2(C)CCN(Cc3ccc4c(c3)OCCO4)C2)cc1 (centres undefined),,-6.83% (inactive)
O=S1(=O)CC(N2CCN(c3ccccn3)CC2)CN1Cc1ccc(F)cc1 (centres undefined),,-8.95% (inactive)
CCCCn1nnnc1C(c1cccc(OC)c1OC)N1CCN(C/C=C/c2ccccc2)CC1 (centres undefined),,-4.84% (inactive)
Clc1ccc(Cn2ncc3c(NCc4cccnc4)ncnc32)cc1,8.91 µM (active),
COc1ccc(OCC(O)CNCCNc2nccc(C(F)(F)F)n2)cc1 (centres undefined),,-14.2% (inactive)
CCCCCc1c(Cc2ccccc2)ncn1CCc1ccccc1OC,1.41 µM (active),
COc1ccc(-c2c(C)cc3oc(=O)cc(-c4ccccc4)c3c2C)cc1OC,,-14.3% (inactive)
CN1CCc2cc3c(cc2[C@H]1[C@@H]1OC(=O)c2c1ccc1c2OCO1)OCO3,,-15.2% (inactive)
COc1ccc(C(NC(=O)C2CCN(CCCc3ccccc3)CC2)c2cccs2)cc1 (centres undefined),,-17.3% (inactive)
NCCCCC(C(=O)O)N(C(=O)OCc1ccccc1)C(=O)OCc1ccccc1 (centres undefined),,-4.22% (inactive)
S=C(c1ccccc1)N1CCCC1,,-10.5% (inactive)
CCCCCn1nnnc1-c1nc2cc3ccccc3cc2[nH]c1=O,,64.3% (inactive)
CC(C)(C)NCC(O)COc1cccc2[nH]c(=O)[nH]c12 (centres undefined),inactive,
CC(=O)Nc1cccc(-c2cc(NC(C)=O)c3ncc(-c4ccccc4)n3c2)c1,,-4.03% (inactive)
Fc1cccc(Cc2c(-c3cccc(Cl)c3)nc3ccc(Br)cn23)c1,,-4.21% (inactive)
Cc1ccc(C)c(S(=O)(=O)N2CCN(c3ncnc4sccc34)CC2)c1,2.51 µM (active),
C[C@]12CC[C@H](O)C[C@H]1CC[C@@H]1C2CC[C@]2(C)[C@@H](C3=CC(=O)OC3)[C@@H](O)C[C@]12O (some centres undefined),3.16 µM (active),
O=C(Nc1ccc(C(=O)N2CCOCC2)cc1)Nc1cccc(C(F)(F)F)c1,,-15.9% (inactive)
COc1ccc(C(C)(NC(C)=O)c2nc(-c3ccc(S(C)(=O)=O)cc3)cs2)cc1 (centres undefined),,8.43% (inactive)
CCCC[C@@H]1CN=C(N)N1CCc1cc(C(F)(F)F)cc(C(F)(F)F)c1,10 µM (active),
O=C(NC1CCCC1)C1c2ccccc2OCC(=O)N1Cc1ccccc1 (centres undefined),,0.451% (inactive)
Cc1cnc(NC(=O)CSc2nnc(-c3ccc(Cl)cc3Cl)n2N)s1,,-22.3% (inactive)
